PubChem BioAssay (NCATS)
Inconclusive results are not listed. The call rests on the fitted dose curve; in most records, active means well fitted curve in either direction with a large enough effect (not every such curve was filed as active); inconclusive means small, poorly fitted or top-dose-only effect, or another doubt; inactive means flat fitted curve, though single readings scatter.

Assay: NFAT Signaling Pathway (AID 444);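 further: carbachol stimulus at about its EC50 of 1 µM final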
Conditions: Jurkat NFAT-bla M1, carbachol, beta-lactamase ratio, 5 h; at 17.2 µM (top of the series) unless noted
Outline: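 Jurkat cells with NFAT-driven β-lactamase reporter and co-expressed M1 receptor, stimulated with carbachol (final 1 uM, ~EC50), compound titration, 5 h at 37 °C. CCF4 loaded 1 h at RT; 460/530 nm ratio gave %activity and AC50.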
On the % scale 0 is the no-effect control and ±100 the full control effect.

Activity change, negative = inhibition, inactive:
CCCCOC(=O)CCc1nc2ccccc2[nH]1 -0.459%
Cc1c(NS(=O)(=O)c2cccc3nsnc23)c(=O)n(-c2ccccc2)n1C -7.17%
Cc1cc(NC(=O)CSc2nc(-c3cccnc3)ccc2C#N)no1 6.09%
COc1cc(C)nc(N(C)S(=O)(=O)c2ccccc2Cl)n1 -19.3%
CCOC(=O)C1CCN(c2ncnc3c2cnn3-c2ccc(OC)cc2)CC1 -5.45%
O=C(CCCN1C(=O)c2ccccc2C1=O)N1CCC(c2ccccc2)C1 (stereo not given) 15.7%
Cn1c(=O)[nH]c(=O)c2c1nc(Br)n2CCSc1ncccn1 -10.8%
COc1ccc(/C(O)=C2\C(=O)C(=O)N(CCN(C)C)C2c2cccc(OC)c2OC)cc1Cl (stereo not given) 11.9%
CCOC(=O)c1ccc(N2CC(O)=C(c3nc4ccccc4c(=O)[nH]3)C2=N)cc1 -8.54%
CC(C)c1cc(NCCCN2CCOCC2)n2c(nc3ccccc32)c1C#N -9.44%
COc1cccc(N2CCN(C(=O)c3ccc(=O)oc3)CC2C)c1 (stereo not given) -28.2%
O=C(NCCc1ccccc1)/C(=N\O)c1ccccc1 11.6%
C/C(=N\O)c1c(C)c2ccccc2n1C -14.1%
COc1ccc2[nH]c(C)c(C(=O)CN3CCc4cc(OC)c(OC)cc4C3)c2c1 1.37%
COC(=O)c1cc(OC)c(OC)cc1N 0.905%
Cn1c(=O)[nH]c(=O)c2c1nc(N1CCN(c3cccc(Cl)c3)CC1)n2CCCc1ccccc1 -11.9%
O=C(C1=C(O)C(=O)N(c2ncccn2)C1c1cccc(Cl)c1)c1ccco1 (stereo not given) 22.6%
Cc1nc(NCCCO)c(C#N)c2c1COC(C)(C)C2 1.02%
CNS(=O)(=O)c1cccc2nsnc12 4%
Cc1cc(=O)oc(C)c1C(=O)Nc1ccc2nsnc2c1 -6.31%
CCN(CC)CCn1c(O)c(N=O)c2ccccc21 -17.1%
COc1ccccc1C1(CC(=O)N2CCOCC2)CCOC(C(C)C)C1 (stereo not given) 13.2%
CCCNC(=O)N(C)c1nncnc1C(=O)NC 2.36%
Cc1cc(O)c(C(C)C)cc1N=C1CSC(=O)N1 -9.06%
COc1cc(C(=O)Nc2ccccn2)cc(OC)c1OC 12%
Cc1nc2sc(C)c(C)c2c(=O)o1 4.96%
CCCCc1nc(N2CCOCC2)c(C#N)c2c1COC(C)(C)C2 16.6%
COc1ccccc1NC(=O)CSc1nnc(-c2ccc(NC(C)=O)cc2)n1C -2.99%
COC(=O)CSCC(=O)Nc1cc2c(cc1C(C)=O)OCO2 29.7%
CCOC(=O)c1c(C(F)(F)C(F)(F)C(F)(F)C(F)(F)F)n[nH]c1C -9.51%
O=C(c1cc(N2CCCCC2)nc2ccccc12)N1CCOCC1 -13.8%
CCOC(=O)CNC(=O)CNC(=O)c1ccc(OC)cc1 -1.87%
CC(C)C(C(=O)Nc1ncn[nH]1)N1C(=O)c2ccccc2C1=O (stereo not given) -9.04%
O=C1[C@@H]2[C@H](C(=O)N1O)[C@H]1C=C[C@@H]2C1 -15.3%
COc1cc(C2C(C(=O)c3cccs3)=C(O)C(=O)N2c2cc(C)on2)ccc1O (stereo not given) 0.425%
CCOc1ccc(C2/C(=C(/O)c3ccc(F)cc3)C(=O)C(=O)N2CCCN(C)C)cc1 (stereo not given) 5.42%
Cc1ccc2[nH]c(CCN(C)C)c(CC#N)c2c1 8.6%
CCCCC(CCC(=O)Nc1ccc(C(=O)OCC)cc1)C(=O)O (stereo not given) 8.16%
C=C(C)C1Cc2c(C)nn(-c3nc(C)cc(C)n3)c2C1 (stereo not given) 10.4%
COc1ccc(OC)c(N=C(C)C2=C(O)COC2=O)c1 0.486%

Assay: Stat Signaling Pathway (AID 446);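 further: ME-180 cervical cancer cells given 40 pM IL-6 alongside compound; SIE-controlled beta-lactamase reporter measured as 460/530 nm FRET emission ratio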
Conditions: ME-180 (cervical carcinoma) SIE beta-lactamase reporter, IL-6 stimulated, 5 h; at 17.2 µM (top of the series) unless noted
Outline: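 IL-6/STAT signaling read in ME-180 cells via an SIE beta-lactamase reporter. Stimulus was 40 pM IL-6 (its AC50) for 5 hrs, so both activation and inhibition register.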

activity, negative = inhibition, inactive:
CCCCOC(=O)CCc1nc2ccccc2[nH]1 6.02%
Cc1c(NS(=O)(=O)c2cccc3nsnc23)c(=O)n(-c2ccccc2)n1C 0.737%
Cc1cc(NC(=O)CSc2nc(-c3cccnc3)ccc2C#N)no1 -9.33%
COc1cc(C)nc(N(C)S(=O)(=O)c2ccccc2Cl)n1 1.54%
CCOC(=O)C1CCN(c2ncnc3c2cnn3-c2ccc(OC)cc2)CC1 1.28%
O=C(CCCN1C(=O)c2ccccc2C1=O)N1CCC(c2ccccc2)C1 (stereo not given) 1.3%
Cn1c(=O)[nH]c(=O)c2c1nc(Br)n2CCSc1ncccn1 4.76%
COc1ccc(/C(O)=C2\C(=O)C(=O)N(CCN(C)C)C2c2cccc(OC)c2OC)cc1Cl (stereo not given) 8.3%
CCOC(=O)c1ccc(N2CC(O)=C(c3nc4ccccc4c(=O)[nH]3)C2=N)cc1 -21.7%
CC(C)c1cc(NCCCN2CCOCC2)n2c(nc3ccccc32)c1C#N 0.608%
COc1cccc(N2CCN(C(=O)c3ccc(=O)oc3)CC2C)c1 (stereo not given) -1.83%
O=C(NCCc1ccccc1)/C(=N\O)c1ccccc1 -3.56%
C/C(=N\O)c1c(C)c2ccccc2n1C 4.84%
COc1ccc2[nH]c(C)c(C(=O)CN3CCc4cc(OC)c(OC)cc4C3)c2c1 4.19%
COC(=O)c1cc(OC)c(OC)cc1N -0.00836%
Cn1c(=O)[nH]c(=O)c2c1nc(N1CCN(c3cccc(Cl)c3)CC1)n2CCCc1ccccc1 6.95%
O=C(C1=C(O)C(=O)N(c2ncccn2)C1c1cccc(Cl)c1)c1ccco1 (stereo not given) -6.45%
Cc1nc(NCCCO)c(C#N)c2c1COC(C)(C)C2 1.39%
CNS(=O)(=O)c1cccc2nsnc12 14.7%
Cc1cc(=O)oc(C)c1C(=O)Nc1ccc2nsnc2c1 8.13%
CCN(CC)CCn1c(O)c(N=O)c2ccccc21 14.5%
COc1ccccc1C1(CC(=O)N2CCOCC2)CCOC(C(C)C)C1 (stereo not given) -0.0907%
CCCNC(=O)N(C)c1nncnc1C(=O)NC -3.2%
Cc1cc(O)c(C(C)C)cc1N=C1CSC(=O)N1 -6.54%
COc1cc(C(=O)Nc2ccccn2)cc(OC)c1OC 25.9%
Cc1nc2sc(C)c(C)c2c(=O)o1 -1.71%
CCCCc1nc(N2CCOCC2)c(C#N)c2c1COC(C)(C)C2 -1.34%
COc1ccccc1NC(=O)CSc1nnc(-c2ccc(NC(C)=O)cc2)n1C -0.879%
COC(=O)CSCC(=O)Nc1cc2c(cc1C(C)=O)OCO2 9.85%
CCOC(=O)c1c(C(F)(F)C(F)(F)C(F)(F)C(F)(F)F)n[nH]c1C -8.59%
O=C(c1cc(N2CCCCC2)nc2ccccc12)N1CCOCC1 4.94%
CCOC(=O)CNC(=O)CNC(=O)c1ccc(OC)cc1 14.1%
CC(C)C(C(=O)Nc1ncn[nH]1)N1C(=O)c2ccccc2C1=O (stereo not given) -1.14%
O=C1[C@@H]2[C@H](C(=O)N1O)[C@H]1C=C[C@@H]2C1 10.4%
COc1cc(C2C(C(=O)c3cccs3)=C(O)C(=O)N2c2cc(C)on2)ccc1O (stereo not given) -6.54%
CCOc1ccc(C2/C(=C(/O)c3ccc(F)cc3)C(=O)C(=O)N2CCCN(C)C)cc1 (stereo not given) 6.85%
Cc1ccc2[nH]c(CCN(C)C)c(CC#N)c2c1 5.44%
CCCCC(CCC(=O)Nc1ccc(C(=O)OCC)cc1)C(=O)O (stereo not given) 3.27%
C=C(C)C1Cc2c(C)nn(-c3nc(C)cc(C)n3)c2C1 (stereo not given) 0.182%
COc1ccc(OC)c(N=C(C)C2=C(O)COC2=O)c1 -3.94%
